This is one part of a sample in which hits are shown more often than they occur.
AmpC no deterg = blocks E. coli AmpC beta-lactamase in detergent-free assay; AID 485341; AmpC nitrocefin hydrolysis, absorbance 480 nm, 0.0001% Triton; 330,000 tested, 0.52% active; P00811; Potency, µM (doses to about 57.1 µM), for inactives: top-dose activity change, negative = inhibition, hits mostly inhibitors;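 note: plate controls were no compound for no effect and no enzyme for full effect; nearly all actives have a fitted effect of over 20% in size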
Target sequence (P00811 whole entry, looked up): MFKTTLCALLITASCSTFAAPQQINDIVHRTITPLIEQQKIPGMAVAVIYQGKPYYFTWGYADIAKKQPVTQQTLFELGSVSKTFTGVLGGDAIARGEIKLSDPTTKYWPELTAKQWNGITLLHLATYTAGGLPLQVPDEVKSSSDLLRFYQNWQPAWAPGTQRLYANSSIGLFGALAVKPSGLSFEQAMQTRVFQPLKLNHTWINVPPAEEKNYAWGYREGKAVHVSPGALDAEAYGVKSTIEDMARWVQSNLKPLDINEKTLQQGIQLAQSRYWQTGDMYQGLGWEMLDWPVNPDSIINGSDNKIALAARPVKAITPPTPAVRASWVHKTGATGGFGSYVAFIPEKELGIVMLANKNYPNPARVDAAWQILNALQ
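AmpC (5.3 nM in the dispensed reagent) in 20 mM phosphate pH 7.0 with 0.01% (detergent screen) or 0.0001% Triton X-100 was preincubated with compounds for 15 min at room temperature. Nitrocefin was then added from an 800 uM solution, and hydrolysis was followed at 480 nm.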
AmpC detergent = blocks E. coli AmpC beta-lactamase in detergent assay; AID 485294; Potency, µM (highest dose often 114 µM), inactives show at the highest dose activity change, negative = inhibition, usual class: inhibitors; 370,000 tested, 0.041% active; P00811; AmpC hydrolysis of nitrocefin, absorbance 480 nm, 0.01% Triton;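 note: 0% = no-compound wells and -100% = no-enzyme wells; nearly all actives have a fitted effect of over 25% in size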
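20 mM phosphate pH 7.0 + 0.01% (detergent screen) or 0.0001% Triton X-100; 5.3 nM AmpC reagent; cpd preinc 15 min RT; nitrocefin (800 uM stock) to start; A480 q20 s × 4 min; Activity was normalised to no-enzyme and no-compound control wells.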
Active calls of the source: *; [ ] = remark or other dose. Calls come from the whole dose curve; as a rule, active = well fitted curve in the direction sought with a large enough effect; inconclusive = small, poorly fitted or top-dose-only effect, or another doubt; inactive = no such curve, though single readings can be large; an effect the other way counts as inactive or inconclusive. Potency is the fitted concentration of half-maximal effect.

Screening NC(N)=NS(=O)(=O)c1ccc(NC(=S)NC(=O)c2ccccc2)cc1 returned AmpC no deterg -16.7% and AmpC detergent -7.2%.
`Cc1ccccc1NN1C(=O)C=CC1=O` gave AmpC no deterg 0.141µM* and AmpC detergent 1.2%.
Screening Cc1ccccc1Nc1c(N)c(=O)oc2ccccc12 returned AmpC no deterg 0.316µM* and AmpC detergent 1.6%.
`NNC(=O)/C(=N/Nc1ccccc1)S(=O)(=O)c1ccc(Cl)cc1` gave AmpC no deterg 39.8µM* and AmpC detergent inconclusive.
For N#Cc1ccc(/C=N/NC(=S)Nc2ccc(S(=O)(=O)N3CCOCC3)cc2)cc1 the results were AmpC no deterg -26.6% and AmpC detergent -11.4%.
For COc1ccccc1NS(=O)(=O)c1cc(NC(=O)c2cc(F)c(F)c(F)c2F)ccc1N1CCOCC1 the results were AmpC no deterg -24.6%.
`Cc1cc(C)n(C(=O)CSc2nc3ccccc3o2)n1` gave AmpC no deterg -4.2% and AmpC detergent 28.2µM*.
`Cc1ccccc1N1CC(C(=O)Nc2nnc(SCC(=O)Nc3nccs3)s2)CC1=O` (stereo not given) gave AmpC no deterg 28.2µM* and AmpC detergent 5.6%.
For Cc1cc(=O)n(CCO)c(O)c1C#N the results were AmpC no deterg -19.3% and AmpC detergent 2.4%.
CC1(C)S[C@@H]2[C@H](NC(=O)Cc3ccccc3)C(=O)N2[C@H]1C(=O)O was read as AmpC no deterg 0.9% and AmpC detergent 1.8%.
For O=C(Cn1c(=O)oc2cc(S(=O)(=O)N3CCCC3)ccc21)N1CCN(c2ccccc2F)CC1 the results were AmpC no deterg -3.3% and AmpC detergent -2.0%.
Screening COc1ccc(Cl)cc1NC(=O)c1cnc2sccn2c1=O returned AmpC no deterg 3.55µM* and AmpC detergent inconclusive.
For Cc1[nH]n(-c2ncc(-c3ccccc3)s2)c(=O)c1C(c1ccc(Cl)cc1)C(C#N)C#N (stereo not given) the results were AmpC no deterg 31.6µM* and AmpC detergent -11.9%.
For COc1ccc(NC(=O)c2ccccc2[N+](=O)[O-])cc1 the results were AmpC no deterg -8.1% and AmpC detergent inconclusive.
For O=C(N/N=C/c1ccccc1)c1ccc(CN2C(=O)c3cccc4cccc2c34)cc1 the results were AmpC no deterg inconclusive and AmpC detergent -4.3%.
Screening COc1ccc(CNC(=O)c2cc(-c3ccc(C)c(C)c3)n[nH]2)cc1 returned AmpC detergent 13.2%.
Screening O=C1NC(=S)N(c2ccc(F)cc2)C(=O)/C1=C/c1ccco1 returned AmpC no deterg 17.8µM* and AmpC detergent 50.1µM*.
CCC(C)NC(=O)c1cc2cc(S(=O)(=O)N3CCCCC3)ccc2n1C (stereo not given) was read as AmpC detergent -5.8%.
COc1ccc(NC(=O)c2c(C)oc3ccc(O)c(CN4CCC(C)CC4)c23)cc1Cl was read as AmpC detergent 15.3%.
For COc1ccccc1NS(=O)(=O)c1cc(NC(=O)C2CC2)ccc1N1CCOCC1 the results were AmpC no deterg -10.3% and AmpC detergent -0.6%.
`CCN(CC)S(=O)(=O)c1ccc2c(c1)N(CC(=O)Nc1ccc(C)cc1C)C(=O)C1CCCN21` (stereo not given) gave AmpC detergent 3.3%.
Screening O=C(NNC(=O)c1cc2ccccc2cc1O)Nc1ccc(F)cc1F returned AmpC no deterg 12.6µM* and AmpC detergent 2.3%.
`COCCNC(=S)Nc1ccc(N2CCOCC2)c(S(=O)(=O)Nc2ccccc2OC)c1` gave AmpC no deterg 10µM* and AmpC detergent -0.9%.
For Cc1ccc(C(=O)C[n+]2cccc3ccccc32)cc1 the results were AmpC no deterg 0.159µM* and AmpC detergent -0.3%.
CC(C)Oc1ccc(CNC(=O)CCCn2c(=O)c3cccn3c3cccnc32)cc1 was read as AmpC detergent -5.0%.
For Cc1cccc(N2CC(C(=O)Nc3nnc(SCC(=O)Nc4nccs4)s3)CC2=O)c1 (stereo not given) the results were AmpC no deterg -31.5% and AmpC detergent inconclusive.
`CN(Cc1c(C(=O)N/N=C/c2cccc(Cl)c2)nnn1-c1nonc1N)c1ccccc1` gave AmpC no deterg 14.1µM* and AmpC detergent 4.7%.
`COc1cccc(N2C(=O)CSC23C(=O)N(CC(=O)Nc2cccc(Cl)c2)c2ccccc23)c1` (stereo not given) gave AmpC detergent -0.7%.
Screening COC(=O)C1=C(C)OC(N)=C(C#N)C1c1ccc(OC)c(CSc2ccccn2)c1 (stereo not given) returned AmpC no deterg 0.224µM* and AmpC detergent 1.0%.
For CCOC(=O)C1CCCN(C(=O)c2ccc(NC(=O)c3nsc4ccccc34)cc2)C1 (stereo not given) the results were AmpC detergent 14.5%.
For CC(=O)N1CCN=C1SCc1ccccc1Cl the results were AmpC no deterg 0.5% and AmpC detergent inconclusive.
Cc1c(NC(=S)NC(=O)Cc2ccccc2)cccc1C(=O)O was read as AmpC no deterg -8.0% and AmpC detergent 6.7%.
COc1cc(/C=C/C(=O)OCC(=O)NC(=O)NCc2ccco2)ccc1OC(F)F was read as AmpC no deterg 20µM*.
`CC1CN(C(=O)N2CCC(C(=O)NCc3ccccc3F)CC2)c2cc(Cl)ccc2O1` (stereo not given) gave AmpC detergent 15.0%.
`COCCn1c(SCc2ccccc2Cl)nc2c1c(=O)[nH]c(=O)n2C` gave AmpC no deterg 12.5% and AmpC detergent inconclusive.
O=C(Cn1cc2c(n1)CCCC2)NCCCN1CCCC1 was read as AmpC no deterg 62.8% and AmpC detergent 7.3%.
`CCCCOc1ccc(-c2nnn(CC(=O)NCCc3c[nH]c4ccccc34)n2)cc1` gave AmpC no deterg 0.282µM* and AmpC detergent 0.3%.
For C=CCN(c1ccccc1)S(=O)(=O)c1cccc(C(=O)Nc2ccncc2)c1 the results were AmpC no deterg -26.8% and AmpC detergent -11.4%.
`O=C1CCC/C(=N/NC(=O)c2ccc(NS(=O)(=O)c3cccs3)cc2)C1` gave AmpC no deterg inconclusive and AmpC detergent -2.6%.
`Cc1ccc(OCCn2c(NC(=O)c3ccco3)nc3ccccc32)cc1` gave AmpC no deterg 20µM* and AmpC detergent 9.0%.
`Cn1cc(Cl)c(C(=O)Nc2cccc(Cl)c2Cl)n1` gave AmpC no deterg 7.08µM* and AmpC detergent 1.6%.
CCCOc1ccc(N2C(=O)CC(N3CC=C(c4ccccc4)CC3)C2=O)cc1 (stereo not given) was read as AmpC no deterg -7.3%[2.29 µM] and AmpC detergent -2.0%.
Screening COc1cc(NC(=O)c2cc3ccccc3cc2O)c(OC)cc1Cl returned AmpC no deterg 3.55µM* and AmpC detergent -5.4%.
Screening Cc1ccc(C)c(NC(=O)CSc2sc3c(O)cc(=O)[nH]c3c2C#N)c1 returned AmpC no deterg -38.6% and AmpC detergent -0.4%.
`CC(=O)Nc1sc(N/N=C/c2ccc(C)cc2)nc1-c1ccc(C)cc1` gave AmpC no deterg 8.3% and AmpC detergent 2.1%.
CCOC(=S)SCC(=O)Nc1nc(C)c(C)s1 was read as AmpC no deterg 10µM* and AmpC detergent -1.5%.
Screening COc1ccc2c(c1)NC(c1ccc(OCC(C)C)cc1)=NC(c1ccncc1)=N2 returned AmpC detergent -2.5%.
COc1ccc(-n2nc(C(=O)N3CCC(C)CC3)c3c4ccccc4n(C)c3c2=O)cc1Cl was read as AmpC detergent 4.0%.
